Laboratory results taken from PubChem BioAssay (NCATS).
“And” between values parts separate entries of the source, which are not always exact repeats. Identical values can stand only once. Records with an inconclusive call do not appear. Where a call stands in place of a potency, no number is given. A structure can be active in one record and inactive in another. The source made the active and inactive calls. Unless noted, calls come from the whole dose curve; as a rule, active = well fitted curve in the direction sought with a large enough effect; inconclusive = small, poorly fitted or top-dose-only effect, or another doubt; inactive = no such curve, though single readings can be large; an effect the other way counts as inactive or inconclusive.

Assays:
[1] = qHTS for Inhibitors of Plasmodium falciparum (DD2) proliferation (AID 504314); note: potency is the fitted concentration of half-maximal effect;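 for activity, negative = inhibition: parasite DNA measured by SYBR Green fluorescence after red cell lysis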
Method in brief: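 Erythrocytes infected with P. falciparum Dd2 (0.3% parasitemia, 2.5% hematocrit) exposed to compound 72 h at 37C, 5% CO2. Parasite DNA quantified by SYBR Green fluorescence after saponin/Triton lysis overnight; normalized to 0.29 uM artemisinin and DMSO.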

[2] = qHTS for Inhibitors of Plasmodium falciparum (GB4) proliferation (AID 504315); note: nearly all actives have a fitted effect of over 50% in size; note: potency is the fitted concentration of half-maximal effect
Method in brief: (§1)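 Erythrocytes infected with P. falciparum line (0.3% parasitemia, 2.5% hematocrit final) incubated with compounds 72 h at 37 °C, 5% CO2; SYBR Green lysis buffer added, fluorescence read next day. Normalized to 0.29 uM artemisinin and DMSO.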

[3] = qHTS for Inhibitors of Plasmodium falciparum (7G8) proliferation (AID 504316); note: nearly all actives have a fitted effect of over 65% in size; note: potency is the fitted concentration of half-maximal effect
Method in brief: as §1

[4] = qHTS for Inhibitors of Plasmodium falciparum (HB3) proliferation (AID 504318); note: nearly all actives have a fitted effect of over 60% in size; note: potency is the fitted concentration of half-maximal effect
Method in brief: as §1

[5] = qHTS for Inhibitors of Plasmodium falciparum (CP250) proliferation (AID 504320); note: potency is the fitted concentration of half-maximal effect
Method in brief: as §1

[6] = biological target: Atrial natriuretic peptide receptor 1 (Homo sapiens) (UniProt P16066); assay: Natriuretic polypeptide receptor (hNpr1) antagonism - Pilot CMLD screen (AID 1347052; calls by dose curve;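 note: HEK293 cells with hNpr1 stimulated by hNppA peptide at 0.1 nM; cGMP level read as GloSensor luciferase luminescence after agonist stimulation; series mostly up to about 9.2 µM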)
Sequence of Atrial natriuretic peptide receptor 1 (Homo sapiens) (P16066 whole entry, looked up): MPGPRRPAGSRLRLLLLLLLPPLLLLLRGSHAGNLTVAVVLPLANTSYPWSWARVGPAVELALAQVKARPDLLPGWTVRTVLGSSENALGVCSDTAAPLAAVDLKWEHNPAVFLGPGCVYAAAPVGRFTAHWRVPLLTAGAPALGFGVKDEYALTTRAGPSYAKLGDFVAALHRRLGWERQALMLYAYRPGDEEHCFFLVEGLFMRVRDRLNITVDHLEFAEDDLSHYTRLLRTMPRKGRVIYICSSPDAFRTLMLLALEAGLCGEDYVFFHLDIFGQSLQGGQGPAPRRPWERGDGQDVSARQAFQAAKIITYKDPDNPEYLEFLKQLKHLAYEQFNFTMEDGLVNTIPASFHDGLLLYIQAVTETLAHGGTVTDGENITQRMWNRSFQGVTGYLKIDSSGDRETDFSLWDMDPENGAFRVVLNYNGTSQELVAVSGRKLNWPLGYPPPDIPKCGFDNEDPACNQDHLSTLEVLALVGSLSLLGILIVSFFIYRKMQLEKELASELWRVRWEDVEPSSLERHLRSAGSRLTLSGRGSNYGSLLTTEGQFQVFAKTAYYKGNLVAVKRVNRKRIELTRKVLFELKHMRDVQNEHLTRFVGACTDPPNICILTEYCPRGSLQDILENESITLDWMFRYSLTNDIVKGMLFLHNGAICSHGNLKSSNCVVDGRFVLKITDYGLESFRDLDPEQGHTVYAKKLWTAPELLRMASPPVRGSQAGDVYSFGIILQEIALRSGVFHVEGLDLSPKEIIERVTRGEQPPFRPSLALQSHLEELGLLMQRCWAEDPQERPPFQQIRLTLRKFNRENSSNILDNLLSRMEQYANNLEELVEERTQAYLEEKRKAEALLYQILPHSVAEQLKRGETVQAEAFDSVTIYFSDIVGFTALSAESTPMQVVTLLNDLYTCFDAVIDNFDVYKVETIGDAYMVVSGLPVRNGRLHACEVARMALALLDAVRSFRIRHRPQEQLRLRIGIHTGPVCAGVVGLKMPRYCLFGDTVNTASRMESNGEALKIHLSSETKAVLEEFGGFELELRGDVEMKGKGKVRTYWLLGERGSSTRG

| Compound | Potency [1] | Potency [2] | Potency [3] | Potency [4] | Potency [5] | Potency [6] | activity, negative = inhibition [1] |
| --- | --- | --- | --- | --- | --- | --- | --- |
| COC(=O)C1(C(=O)OC)CC=CCc2ccccc2[C@H]1C[N+](=O)[O-] | inactive | inactive | inactive | inactive | inactive | inactive | – |
| COC(=O)C1=C(C)N(CC2CC2)C(=NCCc2cccnc2)NC1c1ccccc1 (stereo unspecified) | inactive | inactive | inactive | inactive | inactive | inactive | – |
| COC(=O)N[C@@H](c1cccs1)C(C(C)=O)C(=O)OC (stereo partly specified) | inactive | inactive | inactive | inactive | inactive | inactive | – |
| C[C@H]1Cc2c(COc3ccccc3)nc3c(c2CO1)CN(C(=O)C1CCCCC1)CC3 | – | inactive | inactive | inactive | inactive | inactive | -0.952% [at 1.12 µM] (inactive) |
| CC=COC(=O)N[C@@H](c1ccccc1)[C@]1(C(=O)OC)CCCC1=O | inactive | inactive | inactive | inactive | inactive | inactive | – |
| CC#CCN1C(=O)NC(c2ccccc2)C(C(=O)OCC)=C1c1ccccc1 (stereo unspecified) | inactive | inactive | inactive | inactive | inactive | inactive | – |
| COC(=O)CC=C[C@@H](C)[C@H](NC(=O)OCC(Cl)(Cl)Cl)c1ccccc1 | inactive | inactive | inactive | inactive | inactive | inactive | – |
| COCC=CC1=CC2=CC(=O)C(C)(OC(=O)c3cnc4ccccc4n3)C(=O)C2=CN1CC1CC1 (stereo unspecified) | inactive | inactive | inactive | inactive | inactive | inactive | – |
| COC(=O)N1C(C2CC2)=Cc2ccccc2C1CC(C)=O (stereo unspecified) | – | inactive | inactive | inactive | inactive | inactive | -2.33% [at 1.12 µM] (inactive) |
| COc1cccc([C@H]2Oc3ccc(OC)cc3C(=NO[C@@H](C)c3cn([C@H](CO)Cc4ccccc4)nn3)[C@H]2O)c1 | inactive | inactive | inactive | inactive | inactive | inactive | – |
| COC(=O)CC=C[C@@H](C)[C@H](OC)c1ccccc1Br | inactive and 1.5 µM (active) | inactive and 1.51 µM (active) | inactive and 1.9 µM (active) | inactive and 1.9 µM (active) | inactive and 1.35 µM (active) | inactive | – |
| COC(=O)CCCC1=CC2=C(c3ccccc3)C(=O)C(C)(OC(=O)C3CCCC3)C(=O)C2=CN1c1ccccc1 (stereo unspecified) | inactive | inactive | inactive | inactive | inactive | inactive | – |
| COC(=O)CCCC1=CC2=CC(=O)C(C)(OC(=O)c3cccs3)C(=O)C2=CN1C1CCCC1 (stereo unspecified) | – | inactive | inactive | inactive | inactive | inactive | -0.45% [at 1.12 µM] (inactive) |
| C[C@@H]1C(c2ccccc2)=Cc2[nH]c(=O)[nH]c2C[C@@H]1C(=O)N1CCCC1 | inactive | inactive | inactive | inactive | inactive | inactive | – |
| C[C@H]1C[C@@H](C)O[C@@]2(C1)C(=O)N(CC1CC1)c1ccccc12 | inactive | inactive | inactive | inactive | inactive | inactive | – |
| C=CC[C@@]1(C(=O)OC)C=C[C@@H](C)[C@H](c2ccccc2Br)N1C(=O)C(F)(F)F | inactive | inactive | inactive | inactive | inactive | inactive | – |
